DT40 TDP1 CPT: growth inhibition of DT40 Tdp1-/-;hTDP1 cells with camptothecin (screen for TDP1 inhibitors). chicken DT40 Tdp1-/-;hTDP1 cells + 20 nM CPT, ATP luminescence, 48 h. Potency, µM (doses to about 46.2 µM), hits mostly inhibitors. hit rate 12% among 420,000. AID 686979; note: nearly all actives have a fitted effect of over 55% in size
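Chicken DT40 Tdp1-/- cells stably complemented with human TDP1 were seeded at 400 cells/well in medium containing 20 nM camptothecin, exposed to pin-transferred compounds, and grown at 37 °C for at least 48 hr. Viability was read as ATP luminescence.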
ALOX12 inh: inhibitors of human 12S-lipoxygenase ALOX12; purified 12hLO, xylenol orange hydroperoxide absorbance; P18054; hit rate 1.1% among 580,000; Potency, µM (doses to about 108 µM), actives largely listed as inhibitors
Target sequence (P18054 whole entry, looked up): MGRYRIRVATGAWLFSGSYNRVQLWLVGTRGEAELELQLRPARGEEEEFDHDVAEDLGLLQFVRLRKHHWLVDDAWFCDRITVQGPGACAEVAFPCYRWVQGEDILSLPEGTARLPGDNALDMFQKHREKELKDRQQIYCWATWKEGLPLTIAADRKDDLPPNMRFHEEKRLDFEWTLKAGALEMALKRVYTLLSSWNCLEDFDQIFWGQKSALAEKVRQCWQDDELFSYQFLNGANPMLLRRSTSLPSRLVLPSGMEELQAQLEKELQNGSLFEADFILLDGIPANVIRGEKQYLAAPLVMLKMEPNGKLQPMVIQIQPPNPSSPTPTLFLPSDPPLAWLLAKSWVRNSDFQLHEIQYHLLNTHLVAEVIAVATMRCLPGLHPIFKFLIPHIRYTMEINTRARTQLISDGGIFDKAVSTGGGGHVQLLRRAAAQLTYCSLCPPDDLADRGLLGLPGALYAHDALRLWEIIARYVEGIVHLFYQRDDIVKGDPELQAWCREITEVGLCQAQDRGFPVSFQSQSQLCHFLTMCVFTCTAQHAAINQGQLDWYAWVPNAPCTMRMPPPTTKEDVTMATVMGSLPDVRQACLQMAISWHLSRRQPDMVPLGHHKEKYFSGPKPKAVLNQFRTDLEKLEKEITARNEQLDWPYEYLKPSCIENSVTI
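Hydroperoxide product was detected by ferrous iron/xylenol orange as the 573 to 405 nm absorbance ratio. Arachidonic acid at 40 uM (final) was turned over for 30 min at room temperature by 150 nM human 12hLO, pH 7.0 Hepes buffer, after 15 min compound preincubation.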
TDP1 cell noCPT: qHTS for Inhibitors of human tyrosyl-DNA phosphodiesterase 1 (TDP1): qHTS in cells in absence of CPT. DT40 Tdp1-/- hTDP1 cells, no CPT, ATP luminescence, 48 h. Potency, µM (series often up to 46.2 µM), usual class: inhibitors. hit rate 15% among 420,000. AID 686978, 2013; note: nearly all actives have a fitted effect of over 55% in size
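No-CPT arm: Tdp1-/-;hTDP1 DT40 cells (400/well) plus compounds, incubated ≥48 hr at 37 °C. Readout CellTiter-Glo luminescence.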
IL1B secr inh: inflammasome signaling inhibition, IL-1 beta readout; THP-1 LPS/ATP IL-1B secretion, AlphaLISA, 16 h; hits give low values; activity change, % at 57.5 µM; hit rate 4.7% among 360,000; in the data active = activity change below about -50%; inconclusive = mostly about -30% to -49%
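THP-1 cells pretreated 1 hr with compounds (up to 57.5 uM final), then stimulated with LPS (250 ng/mL final) plus ATP (1.25 mM final); secreted IL-1B measured by AlphaLISA after 16 hr, decreased signal indicating inhibition.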
HT1080NT lethal: kills 2HG-producing HT-1080-NT fibrosarcoma cells; Potency, µM (series often up to 46.1 µM), usual class: cytotoxic; hit rate 1.6% among 360,000; HT-1080-NT fibrosarcoma viability, CellTiter-Glo ATP luminescence, 48 h;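 note: NT is the 2HG producing partner of a matched IDH1 knockdown line; nearly all actives have a fitted effect of over 55% in size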
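A 48-hour cytotoxicity screen used HT-1080-NT cells plated 2 hours before compound delivery. ATP-based CellTiter-Glo luminescence measured viability, normalized to DMSO and no-cell controls.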
HT1080 IDH1KD tx: HT-1080 IDH1 knockdown cell toxicity (counter line). HT-1080 IDH1 knockdown viability, ATP luminescence, 48 h. Potency, µM (top dose mostly 46.1 µM), hits mostly cytotoxic. hit rate 2% among 360,000
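Luminescent ATP read-out (CellTiter-Glo, 10 min at room temperature) after 48 h compound exposure at 37 °C gave viability of IDH1-knockdown HT-1080 cells. Activity was normalised to DMSO and cell-free wells, then fitted as concentration-response curves.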
A number is an active result. The full list was thinned out, with hits kept by preference. Unless noted, calls come from the whole dose curve; as a rule, active = well fitted curve in the direction sought with a large enough effect; inconclusive = small, poorly fitted or top-dose-only effect, or another doubt; inactive = no such curve, though single readings can be large; an effect the other way counts as inactive or inconclusive.

Results for Cc1cc(N2CCC(C)CC2)nc2ccc(NC(=O)/C=C/c3cccc(Cl)c3)cc12 ?
DT40 TDP1 CPT: 6.5µM; ALOX12 inh: inconclusive; TDP1 cell noCPT: 4.1µM

What do the screens show for `O=c1c2ccccc2nc2c3ccccc3c(NCc3ccccn3)nn12`?
DT40 TDP1 CPT: inconclusive; ALOX12 inh: inactive; TDP1 cell noCPT: 15µM; IL1B secr inh: inconclusive; HT1080NT lethal: inactive; HT1080 IDH1KD tx: inactive

Results for CCCCNC1=CC(=O)C(NCCCC)=CC1=O ?
DT40 TDP1 CPT: 23µM; ALOX12 inh: inactive; TDP1 cell noCPT: 16µM; IL1B secr inh: inactive; HT1080NT lethal: inactive; HT1080 IDH1KD tx: inactive

What do the screens show for `O=C(NC(c1ccc(F)cc1)c1ccc2ccccc2n1)C1CCN(CCOc2ccc(Cl)cc2)CC1` (stereo unspecified)?
DT40 TDP1 CPT: 21µM; ALOX12 inh: inconclusive; TDP1 cell noCPT: 21µM; IL1B secr inh: inactive; HT1080NT lethal: inconclusive; HT1080 IDH1KD tx: 21µM

Results for Cc1cc(C)n(-c2ncnc3c2oc2ccccc23)n1 ?
DT40 TDP1 CPT: inconclusive; ALOX12 inh: inactive; TDP1 cell noCPT: inconclusive; IL1B secr inh: inactive; HT1080NT lethal: inactive; HT1080 IDH1KD tx: inactive

How did O=C(Cc1cccc2ccccc12)NN=Cc1ccc2c(c1)CCC2 do in these assays?
DT40 TDP1 CPT: inconclusive; ALOX12 inh: inconclusive; TDP1 cell noCPT: 21µM; IL1B secr inh: inactive; HT1080NT lethal: inactive; HT1080 IDH1KD tx: inactive

How did O=C(Nc1cccc(Cl)c1)C1CCCN(c2nn3cc(-c4ccc(F)cc4)nc3s2)C1 (stereo unspecified) do in these assays?
DT40 TDP1 CPT: inconclusive; ALOX12 inh: inconclusive; TDP1 cell noCPT: 23µM

What do the screens show for `CC(C)N1C[C@H](O)C[C@H]1c1nnc2n1CCN(C(=O)c1n[nH]c3ccccc13)CC2`?
ALOX12 inh: inactive

Results for COc1ccc(-c2noc(Nc3cc(OC)c(OC)c(OC)c3)n2)cc1OC ?
ALOX12 inh: inactive

How did CN1C[C@@H]2CCCN3CCC[C@@H]([C@H]23)[C@H]1CCCC(=O)NCC1CC1 do in these assays?
ALOX12 inh: inactive

How did CN1CCN(c2nc3c(c(=O)[nH]c(=O)n3C)n2CCSc2nnnn2-c2ccccc2)CC1 do in these assays?
DT40 TDP1 CPT: inactive; ALOX12 inh: inactive; TDP1 cell noCPT: inactive; IL1B secr inh: inactive; HT1080NT lethal: inactive; HT1080 IDH1KD tx: inactive

Results for COc1ccc(Cl)cc1C(=O)N1CCC2(CC1)N(c1ccccc1)C(=O)CS2(=O)=O ?
ALOX12 inh: inactive

What do the screens show for `CCN(CC)C(=O)CSc1nnc(-c2cc(-c3ccc(Cl)cc3)nc3ccccc23)o1`?
DT40 TDP1 CPT: inactive; ALOX12 inh: inactive; TDP1 cell noCPT: inconclusive; IL1B secr inh: inactive; HT1080NT lethal: inactive; HT1080 IDH1KD tx: inactive

How did CCOC(=O)c1c(C)[nH]c(-c2csc(C)n2)c1C do in these assays?
DT40 TDP1 CPT: inconclusive; ALOX12 inh: inactive; TDP1 cell noCPT: 13µM; IL1B secr inh: inactive; HT1080NT lethal: inactive; HT1080 IDH1KD tx: inactive

How did CCCCCNC(=O)C(c1ccc(-c2ccccc2)cc1)n1c(=O)c(-c2cc3ccccc3[nH]2)nc2ccccc21 (stereo unspecified) do in these assays?
DT40 TDP1 CPT: inactive; ALOX12 inh: inactive; TDP1 cell noCPT: inactive; IL1B secr inh: inactive; HT1080NT lethal: inactive; HT1080 IDH1KD tx: inactive

What do the screens show for `COc1cc2ncn(CCC(=O)N3CCSCC3)c(=O)c2cc1OC`?
ALOX12 inh: inactive

How did CC(C)(CC(=O)N1CCN(c2ccc(Cl)cc2)CC1)CC1=NS(=O)(=O)c2ccccc2N1 do in these assays?
DT40 TDP1 CPT: 18.4µM; ALOX12 inh: inactive; TDP1 cell noCPT: 11.6µM; IL1B secr inh: -50.9; HT1080NT lethal: inconclusive; HT1080 IDH1KD tx: inactive

How did COc1ccc(-n2nnnc2-c2ccc(S(C)(=O)=O)cc2Cl)cc1 do in these assays?
DT40 TDP1 CPT: inconclusive; ALOX12 inh: inactive; TDP1 cell noCPT: 5.2µM; IL1B secr inh: inactive; HT1080NT lethal: inactive; HT1080 IDH1KD tx: inactive

What do the screens show for `Cc1ccccc1S(=O)(=O)NCc1cccnc1`?
DT40 TDP1 CPT: inactive; ALOX12 inh: inactive; TDP1 cell noCPT: inactive; IL1B secr inh: inactive; HT1080NT lethal: inactive; HT1080 IDH1KD tx: inactive

Results for O=C(C[C@@H]1CC[C@H](NC(=O)c2ccc3c(c2)OCO3)[C@@H](CO)O1)NCc1ccc(F)cc1 ?
DT40 TDP1 CPT: inconclusive; ALOX12 inh: inconclusive; TDP1 cell noCPT: 12µM; IL1B secr inh: inactive; HT1080NT lethal: inactive; HT1080 IDH1KD tx: inactive

Results for COc1ccc(NC(=O)/C(C#N)=C\C=C\c2ccco2)cc1 ?
DT40 TDP1 CPT: 8.2µM; ALOX12 inh: inconclusive; TDP1 cell noCPT: 2.9µM; IL1B secr inh: inactive; HT1080NT lethal: inconclusive; HT1080 IDH1KD tx: 21µM

How did Cc1cc(C(=O)N[C@@H]2CN(Cc3ccccc3)C[C@H]2CN(C)C)n[nH]1 do in these assays?
ALOX12 inh: inactive

Results for O=C(Oc1ccc2cc(-c3ccccc3)c(=O)oc2c1)c1ccco1 ?
ALOX12 inh: inactive

What do the screens show for `COc1ccc2c(C)c(CCC(=O)N3CCCCC3)c(=O)oc2c1`?
ALOX12 inh: inactive

Results for CC(C)c1nc2ccc(C(=O)NC(C)c3ccccc3)cc2o1 (stereo unspecified) ?
DT40 TDP1 CPT: inactive; ALOX12 inh: inactive; TDP1 cell noCPT: inconclusive

How did N#CCC(=O)c1ccsc1 do in these assays?
ALOX12 inh: inactive

Results for Cc1ccc(-c2nn(C)c(=O)c3ccccc23)cc1S(=O)(=O)NCCCO ?
ALOX12 inh: inactive

How did CC(NC(=O)C(=O)c1c[nH]c2ccccc12)c1ccccc1 (stereo unspecified) do in these assays?
ALOX12 inh: inactive

What do the screens show for `O=C(CC(=O)c1ccccc1)Nc1ccc(Cl)cc1`?
DT40 TDP1 CPT: inconclusive; ALOX12 inh: inactive; TDP1 cell noCPT: inconclusive; IL1B secr inh: -77; HT1080NT lethal: inactive; HT1080 IDH1KD tx: inconclusive

What do the screens show for `C[C@@H](C(=O)Nc1ccc2ccccc2c1)[C@H]1C[C@]1(C)[C@H](NC(=O)OCc1ccccc1)c1ccccc1`?
DT40 TDP1 CPT: 18µM; ALOX12 inh: inactive; TDP1 cell noCPT: 16µM; IL1B secr inh: inconclusive; HT1080NT lethal: inactive; HT1080 IDH1KD tx: inactive

Results for COc1cc(C(O)c2nc(-c3cncnc3)cs2)ccc1F (stereo unspecified) ?
DT40 TDP1 CPT: inactive; ALOX12 inh: inconclusive; TDP1 cell noCPT: inactive; IL1B secr inh: inactive; HT1080NT lethal: inactive; HT1080 IDH1KD tx: inactive

High-throughput results deposited in PubChem by National Center for Advancing Translational Sciences (NCATS).
